The whole screen tested about 67,000 compounds, of which about 300 (0.45%) showed an effect of 50% or more. This is one part of a sample in which strong results are shown more often than they occur.

For this assay, the target named is Polyketide synthase Pks13 (Mycobacterium tuberculosis (strain ATCC 25618 / H37Rv)) (UniProt I6X8D2). Description: Mycobacterium tuberculosis Polyketide synthase 13 Thioesterase (PKS13). Particulars: 30 µM. It is filed as functional. Also noted: scale not given: in the data most compounds retested in dose-response had high values.
Polyketide synthase Pks13 (Mycobacterium tuberculosis (strain ATCC 25618 / H37Rv)), sequence (I6X8D2 whole entry): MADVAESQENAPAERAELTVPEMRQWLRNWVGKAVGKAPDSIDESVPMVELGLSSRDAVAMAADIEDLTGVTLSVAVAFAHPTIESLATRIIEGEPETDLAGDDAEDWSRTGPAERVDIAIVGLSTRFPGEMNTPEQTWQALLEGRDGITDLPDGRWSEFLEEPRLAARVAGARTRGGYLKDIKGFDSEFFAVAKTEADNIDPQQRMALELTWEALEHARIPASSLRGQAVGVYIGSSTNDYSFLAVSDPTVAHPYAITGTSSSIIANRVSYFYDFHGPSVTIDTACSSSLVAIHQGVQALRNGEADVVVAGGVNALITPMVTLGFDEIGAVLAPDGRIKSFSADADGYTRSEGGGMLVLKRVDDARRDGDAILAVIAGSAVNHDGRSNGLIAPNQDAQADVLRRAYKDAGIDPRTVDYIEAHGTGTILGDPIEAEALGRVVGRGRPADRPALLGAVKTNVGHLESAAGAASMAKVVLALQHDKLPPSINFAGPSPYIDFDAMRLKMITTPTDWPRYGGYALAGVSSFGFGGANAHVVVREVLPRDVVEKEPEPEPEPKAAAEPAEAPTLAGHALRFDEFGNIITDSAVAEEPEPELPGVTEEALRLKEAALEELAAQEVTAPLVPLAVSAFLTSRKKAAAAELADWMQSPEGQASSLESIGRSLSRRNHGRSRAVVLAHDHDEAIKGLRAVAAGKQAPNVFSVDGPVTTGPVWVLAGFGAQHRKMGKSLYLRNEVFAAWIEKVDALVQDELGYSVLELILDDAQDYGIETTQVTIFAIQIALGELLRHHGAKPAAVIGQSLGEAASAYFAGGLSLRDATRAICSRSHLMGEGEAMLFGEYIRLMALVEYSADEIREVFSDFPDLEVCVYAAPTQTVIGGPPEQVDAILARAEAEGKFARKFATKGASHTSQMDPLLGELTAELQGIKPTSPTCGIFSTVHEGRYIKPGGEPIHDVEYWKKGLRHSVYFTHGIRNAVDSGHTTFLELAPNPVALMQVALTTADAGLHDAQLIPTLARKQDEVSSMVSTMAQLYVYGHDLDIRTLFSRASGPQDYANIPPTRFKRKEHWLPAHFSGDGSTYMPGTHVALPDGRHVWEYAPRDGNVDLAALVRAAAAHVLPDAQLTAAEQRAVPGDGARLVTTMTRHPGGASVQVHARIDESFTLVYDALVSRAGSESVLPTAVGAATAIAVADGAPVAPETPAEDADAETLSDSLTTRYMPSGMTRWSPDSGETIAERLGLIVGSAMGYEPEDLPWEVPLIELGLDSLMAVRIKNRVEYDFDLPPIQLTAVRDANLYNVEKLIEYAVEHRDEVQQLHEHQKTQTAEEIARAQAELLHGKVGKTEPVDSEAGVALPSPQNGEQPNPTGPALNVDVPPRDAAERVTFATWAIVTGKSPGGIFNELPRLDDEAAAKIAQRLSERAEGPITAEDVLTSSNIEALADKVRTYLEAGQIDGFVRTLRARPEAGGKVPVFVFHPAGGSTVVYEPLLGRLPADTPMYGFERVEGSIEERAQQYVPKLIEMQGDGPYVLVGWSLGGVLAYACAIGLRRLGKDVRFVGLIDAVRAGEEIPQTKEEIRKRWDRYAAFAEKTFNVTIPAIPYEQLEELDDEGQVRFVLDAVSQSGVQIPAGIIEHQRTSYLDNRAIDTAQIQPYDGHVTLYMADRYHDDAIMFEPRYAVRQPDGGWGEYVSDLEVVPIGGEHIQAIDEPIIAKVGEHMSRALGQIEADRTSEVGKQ
In the case of `CC(=O)N1CCCC(c2ccc(Br)cn2)C1` (stereo unspecified), the Percent Effect is -6.19%.

In the case of `CS(=O)(=O)N1CCN2C(=O)N(C3CCCCC3)C[C@H]2C1`, the Percent Effect is 3.48%.

`O=c1[nH]c(NCCO)nc2c1C1(CCCCC1)Cc1ccccc1-2`: the Percent Effect is -23%.

With `Cc1cccc(CN2C[C@@H]3CCCO[C@@H]3[C@H](Nc3ccccn3)C2)n1`, the Percent Effect was -13.2%.

Turning to `c1ccc(CN2CCN3C[C@H](Oc4cccnc4)C[C@H]3C2)nc1`, the Percent Effect is -35.4%.

With `CN1CCCC[C@@H]2[C@H]1[C@@H](c1ccccc1)CCN2C(=O)c1cccnc1`, the Percent Effect is 9.14%.

On to `c1cncc(CN2CCN3C[C@H](Oc4cncnc4)C[C@H]3C2)c1`, for which the Percent Effect is 0.84%.

Take `CC(C)CN1CCS(=O)(=O)[C@@H]2CCN(S(=O)(=O)N(C)C)CC[C@@H]21`: the Percent Effect was -30.1%.

With `Cc1cnc(N2CCC(c3ccncc3)CC2)nc1-c1ccnn1C`, the Percent Effect was -33.3%.

`CNc1cncc(C2CCCN2C(=O)Cn2c(=O)oc3ccccc32)n1` (stereo unspecified): the Percent Effect amounted to 130%.

Take `Cc1nnc(C[C@@H]2COC[C@H]3CN(C(=O)c4ccco4)C[C@@H]23)o1`: the Percent Effect is -27.6%.

`Cc1cc(CN2CCN(C(=O)C(C)C)[C@@H]3CS(=O)(=O)C[C@@H]32)ccc1F`: the Percent Effect is -6.06%.

Regarding `O=c1[nH]c(N2CCCCC2)nc2nccc(-c3ccc4c(c3)OCO4)c12`, the Percent Effect is -6.64%.

For `Cc1oc(-c2nc(C#N)c(NC3CC3)o2)cc1S(=O)(=O)N1CCCC1`, the Percent Effect is -2.87%.

For `CNCc1cn(C[C@H]2C[C@@H]3CCN2C[C@@H]3C(=O)NC2CCCCC2)nn1`, the Percent Effect was -24.7%.

`COc1ncccc1CN1C[C@H]2C[C@@H](C(=O)NCC3CC3)N(C)[C@H]2C1`: the Percent Effect is -7.18%.

In the case of `O=C(C1CCC1)N1CCO[C@H]2[C@H](OCCCn3cccn3)CC[C@@H]21`, the Percent Effect is -40.4%.

As for `Cc1noc([C@@]23CCO[C@@H]2CCN(C(=O)c2ccsc2)C3)n1`, the Percent Effect was -23.9%.

`Cc1cnn(CC2CCCN2Cc2cc(=O)n3cc(C)ccc3n2)c1` (stereo unspecified): the Percent Effect was found to be 99.9%.

Consider `CN(C)c1ccc(-c2nnc([C@H]3CCN(C4CCCCC4)C3)o2)cc1`, for which the Percent Effect amounted to 58.9%.

Take `O=C(CO[C@@H]1CC[C@H]2[C@H]1OCCN2c1ncccn1)N1CCCC1`: the Percent Effect came out at -31.3%.

Regarding `Cc1nc(CO[C@H]2CN(Cc3ccccn3)[C@@H]3CCCO[C@H]23)cs1`, the Percent Effect was 1.71%.

As to `CC(=O)N1CCC(NC(=O)c2cc(Cl)ccc2-n2cnnn2)CC1`, the Percent Effect is -14.8%.

`CN(C)[C@@H]1CN(C(=O)Cc2cccc(F)c2)[C@@H]2CCCO[C@H]12`: the Percent Effect is -3.8%.

With `CC1CCN(S(=O)(=O)c2cccn(CC(=O)NC(C)(C)C)c2=O)CC1`, the Percent Effect amounted to -9.8%.

As to `CC(C)(CO)CCCNC(=O)NC1(C)Cc2ccccc2C1`, the Percent Effect was 0.272%.

On to `O=C(NC[C@H]1C[C@@H]2CN(C(=O)c3ccno3)C[C@@H]2O1)C1CCC1`, for which the Percent Effect is -26.6%.

In the case of `CCS(=O)(=O)N1C[C@H]2CN(c3cnn(C)c3)C(=O)[C@H]2C1`, the Percent Effect was -4.27%.

Take `Cc1nc(C)n(C2CCCN(C(=O)c3nc(C)n4ccccc34)C2)n1` (stereo unspecified): the Percent Effect came to 93.6%.

On to `O=C1O[C@@H]2CN(C3CCOCC3)C[C@@H]2N1CCCc1ccc(F)cc1`, for which the Percent Effect is 1.75%.

Regarding `C=Cn1ncc(CN2C[C@@H]3C[C@@H](O)CN3C[C@@H]2Cc2ccccc2)c1C`, the Percent Effect was -6.39%.

As for `CC(O)CN1CCC(CNCc2cccc(C(N)=O)c2)CC1` (stereo unspecified), the Percent Effect is 108%.

As for `COC(=O)CNC(=O)Cn1ccc2cccc(OC)c21`, the Percent Effect is -29.2%.

With `O=C1CN([C@@H]2CC[C@@H](NS(=O)(=O)c3ccccc3F)[C@H]2O)CCN1`, the Percent Effect is -2.59%.

Regarding `CN(C)c1nccc(-c2c[nH][nH]c2=O)n1`, the Percent Effect was 51.4%.

On to `COC(=O)CNC(=O)c1cn(-c2ccccn2)c(=O)c2ccccc12`, for which the Percent Effect was 41.4%.

Consider `Cc1cccc(CN2C[C@H](OCc3csc(C)n3)[C@H]3COC[C@H]32)n1`, for which the Percent Effect was -2.96%.

Regarding `COC[C@@H]1CC[C@H]2[C@H](CCN2S(=O)(=O)Cc2ccccc2)O1`, the Percent Effect amounted to -27.3%.

For `O=C(c1ccc(O)cc1)N1C[C@@H]2OCCN(c3ncccn3)[C@@H]2C1`, the Percent Effect was found to be -11.4%.

Turning to `Cc1cc(C(=O)N2C[C@H]3CC[C@@H]2CN(C(=O)c2ccncc2)C3)cs1`, the Percent Effect was -6.64%.

Turning to `CSCc1ccc(N2CCC(C(O)CC(C)C)CC2)nc1` (stereo unspecified), the Percent Effect came out at 6.3%.

Turning to `O=C(Cn1ccc2cc(Br)ccc21)NC[C@@H]1CCCN2CCCC[C@H]12`, the Percent Effect was -5.46%.

In the case of `CC(=O)NC1CCCN(C(=O)NCc2ccc(-c3ccn[nH]3)cc2)C1` (stereo unspecified), the Percent Effect amounted to -5.89%.

Consider `CC(C)(C)OCCN1CCCC1c1nc(Cc2ccc(F)cc2)no1` (stereo unspecified), for which the Percent Effect came to 74.9%.

`CCCNC(=O)CCNc1cncc(-n2nc(C)cc2C)n1`: the Percent Effect came to 52%.

For `CCCN1C(=O)[C@@H]2[C@@H](CCN2C(=O)COC)N(Cc2cccs2)C1=O`, the Percent Effect is 26.9%.

For `Cc1n[nH]c(SCC(=O)N2C[C@H]3CC[C@@H]2CN(c2ncccn2)C3)n1`, the Percent Effect is 53.5%.

Take `Cc1ccc(-c2cc(C(=O)NCCCc3csc(N)n3)[nH]n2)s1`: the Percent Effect is 57.8%.

`c1cnc(N2C[C@H]3CCN(Cc4ccncc4)C[C@H]3C2)nc1`: the Percent Effect was -10.9%.

Consider `CN1CCCC[C@@H]2[C@H]1[C@@H](c1ccccc1)CCN2S(=O)(=O)N1CCCC1`, for which the Percent Effect was -11%.

Take `CCc1cccc(C)c1NC(=O)C1CC(=O)N(Cc2ccccn2)C1` (stereo unspecified): the Percent Effect stood at 58.8%.

Turning to `CC(O)CN1CCC(CNCc2ccc(C(N)=O)cc2)CC1` (stereo unspecified), the Percent Effect is -12.3%.

For `COCC(=O)NC[C@H]1C[C@@H]2CCN1C[C@@H]2CN1CCc2ccccc2C1`, the Percent Effect stood at -21.5%.

As to `O=c1[nH]c(NC2CCCC2)nc2nccc(-c3cccs3)c12`, the Percent Effect turned out to be 72.5%.

Take `O=C(Nc1ccccc1)N1C[C@@H]2OCCN(C(=O)c3ccco3)[C@@H]2C1`: the Percent Effect is -42.5%.

As to `O=c1[nH]c(NC2CCCC2)nc2nccc(-c3ccsc3)c12`, the Percent Effect was 43%.
